Assay outcomes (PubChem BioAssay)
HSP90 refold inh: blocks HSP90-mediated luciferase refolding in reticulocyte lysate; inhibition, % at 5.6 µM; Rabbit reticulocyte lysate, luciferase refolding luminescence, 3 h; actives 0.91% (n = 290,000);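 active means inhibition above the screen-wide mean plus 3 SD, computed separately per campaign, cut at about 16% in these data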;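 further: inhibitors lower the luminescence because luciferase stays unfolded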
MPTP inh: inhibitors of mitochondrial permeability transition pore. isolated mouse mitochondria, Ca2+ swelling absorbance, 30 min. inhibition, % at 10 µM. actives 1.4% (n = 360,000);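 active means inhibition of 50% or more, scaled per plate between neutral and stimulator controls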
Platelet DG rel: platelet dense granule release activity; human platelet-rich plasma, SFLLRN dense granule ATP release, luminescence; inhibition, %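 (compounds screened at 7.5 µM in platelet-rich plasma)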; actives 0.22% (n = 300,000); AID 1663;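 active means mean replicate score, as percent of positive control, at or above 50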
HSF1 inhib: HSF1 inhibition. activity change, negative = inhibition, % at 7.5 µM (by protocol). actives 0.77% (n = 300,000). AID 2098. NIH3T3-HGL HSE-luciferase, MG132-induced, luminescence 8 h; active compounds read low;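 active means more than half of replicate wells show activity change below -50%, luminescence cut by over half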;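 further: luciferase reports HSF-1 transcriptional activity via heat shock element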
HSF-1 act: increases HSF-1 driven luciferase reporter signal; NIH3T3-HGL HSF-1 luciferase reporter, MG132, 8 h; 100% = twice DMSO control signal; activation, % at 9 µM; actives 1.7% (n = 300,000);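 active means mean replicate activation of at least 50% with a set share of replicates each reaching 50%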
dFosB act: enhances mouse delta FosB homodimer DNA binding; P13346; purified delta FosB, TAMRA-CDK5 oligo fluorescence polarization; percent of positive-control signal above neutral wells; activation, % at 25 µM; actives 0.99% (n = 340,000);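 active means mean activation above about 17%, with every replicate also reaching it, limit read from the data, passing the limit was not always enough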
Target sequence (P13346 whole entry, looked up): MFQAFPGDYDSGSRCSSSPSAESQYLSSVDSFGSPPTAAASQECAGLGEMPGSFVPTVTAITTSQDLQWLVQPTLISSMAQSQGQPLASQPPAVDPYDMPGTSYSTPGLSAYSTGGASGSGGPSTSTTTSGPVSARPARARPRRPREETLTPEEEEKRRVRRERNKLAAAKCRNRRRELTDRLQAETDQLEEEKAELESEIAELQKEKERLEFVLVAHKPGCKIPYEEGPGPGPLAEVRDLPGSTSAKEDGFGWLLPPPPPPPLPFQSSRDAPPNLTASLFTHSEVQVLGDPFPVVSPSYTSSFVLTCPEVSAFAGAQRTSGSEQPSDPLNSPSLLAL
Hits are given with their value. In the library only some 4.9% were active in any assay of this set; here they are far more common.

Screening O=C(Nc1cccc2c1C(=O)NC2=O)c1cccc(N2C(=O)CCC2=O)c1 returned HSP90 refold inh inactive, MPTP inh inactive, Platelet DG rel inactive, HSF1 inhib inactive, HSF-1 act inactive and dFosB act inactive.
Screening Cc1cccc(-n2cnc3c(c2=O)c2nc4ccccc4nc2n3Cc2ccco2)c1 returned MPTP inh inactive, Platelet DG rel inactive, HSF1 inhib inactive, HSF-1 act 104 and dFosB act inactive.
N#CCC(=O)Nc1ccc(C(=O)OCC(=O)N(C2CCCCC2)C2CCCCC2)cc1 was read as HSP90 refold inh inactive, MPTP inh inactive, Platelet DG rel inactive, HSF1 inhib inactive, HSF-1 act inactive and dFosB act inactive.
Fc1ccc(CSc2nc3ccccc3[nH]2)cc1 was read as HSP90 refold inh inactive, MPTP inh inactive, Platelet DG rel inactive, HSF1 inhib inactive, HSF-1 act 61 and dFosB act inactive.
For COc1ccc(N/C=C2\CCc3ccccc3C2=O)cc1 the results were HSP90 refold inh 42, MPTP inh inactive, Platelet DG rel inactive, HSF1 inhib inactive, HSF-1 act inactive and dFosB act inactive.
`COc1ccc(CNC(=O)CN(C(=O)CCC(=O)Nc2nccs2)c2cccc(C)c2)cc1` gave HSP90 refold inh inactive, MPTP inh inactive, Platelet DG rel inactive, HSF1 inhib inactive, HSF-1 act inactive and dFosB act inactive.
For c1ccc2c(c1)CC1(CCCCC1)n1nnnc1-2 the results were HSP90 refold inh inactive, MPTP inh inactive, Platelet DG rel inactive, HSF1 inhib -59, HSF-1 act inactive and dFosB act inactive.
CN(C)c1ccc(C(=O)n2nnc3ccccc32)cc1 was read as HSP90 refold inh inactive, MPTP inh inactive, Platelet DG rel inactive, HSF1 inhib inactive, HSF-1 act 56 and dFosB act inactive.
O=S(=O)(c1ccc(Cl)c(Cl)c1)c1snnc1-c1ccccc1 was read as HSP90 refold inh inactive, MPTP inh inactive, Platelet DG rel inactive, HSF1 inhib inactive, HSF-1 act 431 and dFosB act inactive.
Screening CCc1ccc(C(=O)COC(=O)[C@@H](NC(N)=O)[C@@H](C)CC)cc1 returned HSP90 refold inh inactive, MPTP inh inactive, Platelet DG rel inactive, HSF1 inhib inactive, HSF-1 act inactive and dFosB act inactive.
`COc1ccccc1NC(=O)c1ccc(N2CC3CC(C2)c2cccc(=O)n2C3)c(NC(=O)c2ccncc2)c1` (stereo not drawn) gave HSP90 refold inh inactive, MPTP inh inactive, Platelet DG rel inactive, HSF1 inhib -56.8, HSF-1 act inactive and dFosB act inactive.
Screening O=C(CSc1ccc(F)cc1)NCCc1ccc(Cl)cc1 returned HSP90 refold inh inactive, MPTP inh inactive, Platelet DG rel inactive, HSF1 inhib inactive, HSF-1 act inactive and dFosB act inactive.
CCSC1(SCC)N=C(N)C2(C#N)C(c3ccc(F)cc3)C12C#N (stereo not drawn) was read as HSP90 refold inh inactive, MPTP inh inactive, Platelet DG rel inactive, HSF1 inhib inactive, HSF-1 act 82 and dFosB act inactive.
CC1(C)CC(=O)C=C(c2cccc(Br)c2)C1 was read as MPTP inh inactive and dFosB act inactive.
`CC1(C)C2CCC(CN)C1C2` (stereo not drawn) gave MPTP inh inactive.
`O=S(=O)(Nc1cccc2cccnc12)c1ccccc1` gave HSP90 refold inh inactive, MPTP inh inactive, Platelet DG rel inactive, HSF1 inhib inactive, HSF-1 act 94 and dFosB act inactive.
For COc1ccc(C2=NN(S(C)(=O)=O)C(c3ccc4nccnc4c3)C2)cc1 (stereo not drawn) the results were HSP90 refold inh inactive, MPTP inh inactive, Platelet DG rel inactive, HSF1 inhib inactive, HSF-1 act 92 and dFosB act inactive.
Screening Cc1ccc(NC(=O)COC(=O)[C@H](C)NC(N)=O)c(C)c1 returned HSP90 refold inh inactive, MPTP inh inactive, Platelet DG rel inactive, HSF1 inhib inactive, HSF-1 act inactive and dFosB act inactive.
Screening CCOc1ccc(OCc2ccc(C(=O)NN)o2)cc1 returned HSP90 refold inh 16, MPTP inh inactive, Platelet DG rel inactive, HSF1 inhib inactive, HSF-1 act inactive and dFosB act inactive.
Screening C[C@@H]1CNC(=O)c2c(C(=O)NC3CCN(C(=O)OC(C)(C)C)CC3)ncn21 returned MPTP inh inactive.
For COc1ccc2c(c1)CC/C(=C/c1ccccn1)C2=O the results were HSP90 refold inh inactive, MPTP inh inactive, Platelet DG rel inactive, HSF1 inhib inactive, HSF-1 act 66 and dFosB act inactive.
CC(=O)Oc1cccc(-c2nc3ccccc3c(=O)o2)c1 was read as HSP90 refold inh inactive, MPTP inh inactive, Platelet DG rel inactive, HSF1 inhib inactive, HSF-1 act inactive and dFosB act inactive.
Screening CCOC(=O)c1cn[nH]c1C(F)(F)F returned HSP90 refold inh inactive, MPTP inh inactive, Platelet DG rel inactive, HSF1 inhib inactive, HSF-1 act 56.9 and dFosB act inactive.
`N#Cc1ccc(Cl)cc1NC(=O)COC(=O)c1ccc(S(=O)(=O)N2CCCC2)cc1` gave HSP90 refold inh inactive, MPTP inh inactive, Platelet DG rel inactive, HSF1 inhib inactive, HSF-1 act 55 and dFosB act inactive.
Screening Cc1ccc(C)c(CN2CCCN(Cc3cc(C)ccc3C)S2(=O)=O)c1 returned HSP90 refold inh inactive, MPTP inh inactive, Platelet DG rel inactive, HSF1 inhib inactive, HSF-1 act inactive and dFosB act inactive.
Screening CCC(=O)Nc1cccc(NC(=O)c2cc3ccccc3o2)c1 returned HSP90 refold inh inactive, MPTP inh inactive, Platelet DG rel inactive, HSF1 inhib inactive, HSF-1 act inactive and dFosB act inactive.
Screening O=C(O)c1ccn(Cn2cnc3ccccc32)n1 returned HSP90 refold inh inactive, MPTP inh inactive, Platelet DG rel inactive, HSF1 inhib -75, HSF-1 act inactive and dFosB act inactive.
`Cn1cnc([N+](=O)[O-])c1S(=O)(=O)c1cccc(Cl)c1` gave HSP90 refold inh inactive, MPTP inh inactive, Platelet DG rel inactive, HSF1 inhib inactive, HSF-1 act 56 and dFosB act inactive.
For Cc1ccc(/C=C/C(=O)O)cc1S(=O)(=O)N1CCc2ccccc2C1 the results were HSP90 refold inh inactive, MPTP inh inactive, Platelet DG rel inactive, HSF1 inhib inactive, HSF-1 act inactive and dFosB act inactive.
N#CCC(CNc1ncc(C(F)(F)F)cc1Cl)OC(=O)c1ccc(Cl)cc1Cl (stereo not drawn) was read as HSP90 refold inh inactive, MPTP inh inactive, Platelet DG rel inactive, HSF1 inhib inactive, HSF-1 act 79 and dFosB act inactive.
`COCCCNc1nc2nonc2nc1N1CCN(Cc2cccc(C)c2)CC1` gave HSP90 refold inh inactive, MPTP inh inactive, Platelet DG rel inactive, HSF1 inhib inactive, HSF-1 act 63 and dFosB act inactive.
For CCOC(=O)C1=C(C)N(CCC(=O)O)C(=O)NC1c1ccccc1Cl (stereo not drawn) the results were MPTP inh inactive, Platelet DG rel inactive, HSF1 inhib -77, HSF-1 act inactive and dFosB act inactive.
